# Results reported in PubChem BioAssay.
# Potency and affinity values are given separately. A number with no mark means an inactive call.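 How the source made its calls: active means signal drop whose fitted half-maximal concentration is at most twice the top valid dose, in every test run; inconclusive means mixed calls across runs, poor fit, or flat 30 to 70% inhibition; inactive means wrong direction, flat within 30%, or potency beyond limit.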
# Experiment: RMG-1 ovarian cancer cell viability loss – cherry-pick, dose response (AID 687029);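 further: cells exposed to compound for 96 hours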
# Conditions: RMG-1 viability, CellTiterGlo ATP luminescence, 96 h; series mostly up to 35 µM; activity change, negative = inhibition: at the top concentration
row,Compound,"activity change, negative = inhibition"
1,N#Cc1nc(NCC(F)F)nc(Nc2cc(F)cc(F)c2)n1,3.56%
2,Cn1nnnc1Sc1ncnc2scc(-c3ccc[nH]3)c12,25.2%
3,CCCOc1ccc2[nH]c(C(=O)N/N=C/c3cc(OC)c(OC)c(OC)c3)cc2c1,32.7%
4,Oc1ccc(C[C@H]2CNC(=S)N2CC2CCCN2C[C@H](Cc2ccc(O)cc2)N2C[C@H](Cc3ccc(O)cc3)N(CC3CCCCC3)C2=S)cc1 (some centres not stated),48.9%
5,O=C(Nc1ccc(Cl)cc1)/C(=C/c1cccc(O)c1)c1nc2ccccc2s1,33.8%
6,C=C1C(=O)[C@]23C[C@H]1CC[C@H]2[C@]1(C)[C@@H](OC(C)=O)CC[C@@](C)(C(=O)O)[C@H]1C[C@@H]3O,23.9%
7,COc1cccc2c1C(=O)c1c(O)c3c(c(O)c1C2=O)CC(O)(C(C)=NNC(=O)c1ccc(Cl)c(Cl)c1)CC3OC1CC(N)C(O)C(C)O1 (configuration not stated),33.7%
8,O=C(NC(Nc1nc2ccc([N+](=O)[O-])cc2s1)(C(F)(F)F)C(F)(F)F)c1cccnc1,36.1%
9,CN(N=Nc1nc[nH]c1C(N)=O)C1CCCCC1,24.9%
10,COC(=O)[C@@]12C[C@@H](CC(=O)N3CCN(C(=O)c4ccco4)CC3)C(=O)N(Cc3ccccc3)C1=CCC(C)(C)C2,-4.92%
11,COc1ccc(OC)c2sc(N(CCCN(C)C)C(=O)CCS(=O)(=O)c3ccccc3)nc12,33.7% [at 16 µM]
12,Cc1cc(C)c(C(=O)/C=C/c2cccc3ccccc23)c(=O)[nH]1,47.6%
13,Cc1cc(C)n(-c2nc(NCCN(C)C)c3c4c(sc3n2)CCCC4)n1,-8.52%
14,CC(C)C(=O)N1CCN(c2ccc(NC(=O)c3ccc([N+](=O)[O-])o3)cc2Cl)CC1,24.3%
15,O=C(N/N=C/c1c[nH]c2ccccc12)c1[nH]c2ccc(Br)cc2c1-c1ccccc1,18.4%
16,COc1cc(NC(=O)c2ccc([N+](=O)[O-])o2)ccc1NC(=O)c1ccco1,28.9%
17,COCCN(CC(=O)NC1CCCCC1)C(=O)/C=C/C(=O)c1ccc(OC)cc1O,-9.58%
18,CCCCCc1c(-c2ccccc2OC)ncn1CCc1ccccc1OC,-14.4%
19,COc1ccc(/C=C2\CN(Cc3ccccc3)C/C(=C\c3ccc(OC)c(O)c3)C2=O)cc1O,11.5%
20,COc1cccc2c1C(=O)c1c(O)c3c(c(O)c1C2=O)C[C@](O)(C(C)=O)C[C@H]3O[C@@H]1C[C@@H](N)[C@@H](O)[C@@H](C)O1,31.6%
21,COc1ccc([N+](=O)[O-])c(S(=O)(=O)c2ccccc2)n1,30.1%
22,BrC(=C\c1ccccc1)/C=N/n1cnnc1,20.9%
23,O=[N+]([O-])c1cc2c(ccc3occc32)o1,-3.91%
24,C=CCC[C@@H](Cc1ccc(F)cc1)C(=O)OC[C@@H](Cc1c[nH]c2ccccc12)NC(=O)[C@H](CC=C)CC(=O)N(CCO)Cc1ccccc1,6.89%
25,CC(/C=C1\SC(=O)N(CC(=O)Nc2ccc(O)cc2)C1=O)=C\c1ccccc1,-8.58%
26,CC[C@]1(O)C[C@@H]2CN(CCc3c([nH]c4ccccc34)[C@@](C(=O)OC)(c3cc4c(cc3OC)N(C)[C@H]3[C@@](O)(C(=O)OC)[C@H](OC(C)=O)[C@]5(CC)C=CCN6CC[C@]43[C@@H]65)C2)C1,32%
27,CN1CC(=O)N2C(c3ccc(Cl)cc3)c3[nH]c4ccccc4c3C[C@H]2C1=O (some centres not stated),30.8%
